Test results taken from PubChem BioAssay (Tox21).
Records with an inconclusive call do not appear. Active and inactive are the calls of the source. Unless noted, the call rests on the fitted dose curve; in most records, active means well fitted curve in the direction sought with a large enough effect in the repeat runs; inconclusive means weak or mixed curves; inactive means no such curve, though single readings can be large; an effect the other way counts as inactive or inconclusive.

Assays:
[1] = qHTS assay to identify small molecule antagonists of the estrogen receptor alpha (ER-alpha) signaling pathway using the BG1 cell line in the presence of 0.1 nM 17-beta-estradiol - cell viability counter screen (AID 1259241); further: nearly all actives have a fitted effect of over 40% in size
Method in brief: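 CellTiter-Fluor read (30 min, 37C) on ER-alpha/ERE-luc VM7Luc4E2 cells; 22 hr compound treatment; agonist 0.1 nM E2 final; same-well multiplex.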

[2] = qHTS assay to identify small molecule antagonists of the androgen receptor (AR) signaling pathway using the MDA cell line in the presence of 0.5 nM R1881 - cell viability counter screen (AID 1259242); further: nearly all actives have a fitted effect of over 45% in size
Method in brief: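 MDA-kb2 cells (human breast carcinoma, stably carrying MMTV-luciferase reporter) were exposed to compounds with 0.5 nM R1881 (final) for 16 hr at 37C, 0% CO2; viability then read as live-cell protease fluorescence (CellTiter-Fluor, 30 min) in the same wells.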

[3] = target: Estrogen receptor (Homo sapiens) (UniProt P03372); assay: qHTS assay to identify small molecule antagonists of the estrogen receptor alpha (ER-alpha) signaling pathway using the BG1 cell line in the presence of 0.1 nM 17-beta-estradiol (AID 1259244); further: nearly all actives have a fitted effect of over 50% in size
Estrogen receptor (Homo sapiens), sequence (P03372 whole entry, looked up): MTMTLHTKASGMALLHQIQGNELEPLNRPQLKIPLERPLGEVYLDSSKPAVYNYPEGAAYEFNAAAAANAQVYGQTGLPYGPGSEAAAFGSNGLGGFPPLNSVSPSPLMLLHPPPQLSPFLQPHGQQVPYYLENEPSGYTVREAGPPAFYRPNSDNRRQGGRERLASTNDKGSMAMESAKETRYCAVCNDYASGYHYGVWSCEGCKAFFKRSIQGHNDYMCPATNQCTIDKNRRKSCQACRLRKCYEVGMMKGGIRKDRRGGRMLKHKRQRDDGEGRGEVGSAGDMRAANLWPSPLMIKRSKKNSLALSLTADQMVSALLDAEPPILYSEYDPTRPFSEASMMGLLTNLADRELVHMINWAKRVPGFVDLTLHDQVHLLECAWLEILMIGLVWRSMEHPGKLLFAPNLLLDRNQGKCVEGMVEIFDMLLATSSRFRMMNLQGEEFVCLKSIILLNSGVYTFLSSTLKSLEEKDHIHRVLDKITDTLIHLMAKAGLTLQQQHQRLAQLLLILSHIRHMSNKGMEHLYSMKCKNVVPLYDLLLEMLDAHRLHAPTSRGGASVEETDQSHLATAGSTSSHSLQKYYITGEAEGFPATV
Method in brief: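 VM7Luc4E2 cells (endogenous full-length ER-alpha, stable 4xERE-luciferase) were grown 5 days in phenol red-free medium with charcoal-stripped FBS, then exposed 22 h at 37C to compounds plus 0.1 nM (final) 17beta-estradiol; ONE-Glo luminescence read-out.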

[4] = qHTS assay to identify small molecule phospholipidosis (PLD) inducers (AID 1259344; active means well fitted curve in the direction sought with a large enough effect; an effect the other way counts as inactive or inconclusive)
Method in brief: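 HepG2 cells on collagen I, attached 4 h at 37 C, were co-treated with compound and LipidTOX Red dye for 24 h at 37 C, then fixed with paraformaldehyde plus Hoechst 33342 and imaged by high-content microscopy for phospholipid accumulation.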

[5] = qHTS assay to identify small molecule HDAC inhibitors (AID 1259364); further: top concentration of the series differs between compounds; nearly all actives have a fitted effect of over 45% in size
Method in brief: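 Wild-type HCT-116 cells were plated overnight, exposed to compounds for 2 h at 37 °C, then given HDAC-Glo class I/II luminogenic reagent for 30 min at room temperature before luminescence was read.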

[6] = qHTS assay to identify small molecule HDAC inhibitors - cell viability counter screen (AID 1259365); further: series mostly up to about 92 µM; nearly all actives have a fitted effect of over 50% in size
Method in brief: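 To flag cytotoxic hits, 1,500 wild-type HCT-116 cells per well, plated the day before, receive test compounds for 2hr at 37 C before CellTiter-Glo reagent and a luminescence read.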

[7] = qHTS assay to identify small molecule agonists of the sonic hedgehog signaling (Shh) pathway - cell viability counter screen (AID 1259366); further: nearly all actives have a fitted effect of over 50% in size
Method in brief: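 Fluorescence from CellTiter-Fluor reports live cells in this counter screen. NIH/3T3-derived Gli1-Luc reporter cells receive test compounds for 24hr at 37C; reagent goes in at 23hr.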

[8] = qHTS assay to identify small molecule antagonists of the sonic hedgehog signaling (Shh) pathway - cell viability counter screen (AID 1259367); further: nearly all actives have a fitted effect of over 55% in size
Method in brief: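 NIH/3T3-derived Gli1-Luc reporter cells (2,000 per well) rested 4 hr at 37 C, then received DMSO compounds plus conditioned medium. After 23 hr of treatment, CellTiter-Fluor was added for 1 hr at 37C and fluorescence read.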

[9] = qHTS assay to identify small molecule agonists of the sonic hedgehog signaling (Shh) pathway (AID 1259368; calls by dose curve; further: series mostly up to about 92 µM; nearly all actives have a fitted effect of over 15% in size)
Method in brief: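 NIH/3T3-derived 3T3Gli1-Luc cells carrying a stably integrated Gli1 response element–firefly luciferase reporter were plated, left 4 hr at 37 C, then given compounds in DMSO for 24 hr. Luminescence was read 30 min after adding luciferase reagent.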

[10] = qHTS assay to identify small molecule antagonists of the sonic hedgehog signaling (Shh) pathway (AID 1259369; calls by dose curve; further: nearly all actives have a fitted effect of over 45% in size)
Method in brief: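 NIH/3T3-derived 3T3Gli1-Luc cells with stably integrated Gli1-Luc reporter were preincubated 4hr at 37 C, then given compounds in DMSO plus Shh conditioned medium and incubated 24hr. Firefly luciferase luminescence read after 30min reagent at room temperature.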

[11] = target: Estrogen receptor beta (Homo sapiens) (UniProt Q92731); assay: qHTS assay to identify small molecule agonists of the estrogen receptor beta (ER-beta) signaling pathway (AID 1259377; active means well fitted activation curve with a large enough effect in the signal ratio in the repeat runs, not every such curve was filed as active; the % refers to the signal ratio)
Estrogen receptor beta (Homo sapiens), sequence (Q92731 whole entry, looked up): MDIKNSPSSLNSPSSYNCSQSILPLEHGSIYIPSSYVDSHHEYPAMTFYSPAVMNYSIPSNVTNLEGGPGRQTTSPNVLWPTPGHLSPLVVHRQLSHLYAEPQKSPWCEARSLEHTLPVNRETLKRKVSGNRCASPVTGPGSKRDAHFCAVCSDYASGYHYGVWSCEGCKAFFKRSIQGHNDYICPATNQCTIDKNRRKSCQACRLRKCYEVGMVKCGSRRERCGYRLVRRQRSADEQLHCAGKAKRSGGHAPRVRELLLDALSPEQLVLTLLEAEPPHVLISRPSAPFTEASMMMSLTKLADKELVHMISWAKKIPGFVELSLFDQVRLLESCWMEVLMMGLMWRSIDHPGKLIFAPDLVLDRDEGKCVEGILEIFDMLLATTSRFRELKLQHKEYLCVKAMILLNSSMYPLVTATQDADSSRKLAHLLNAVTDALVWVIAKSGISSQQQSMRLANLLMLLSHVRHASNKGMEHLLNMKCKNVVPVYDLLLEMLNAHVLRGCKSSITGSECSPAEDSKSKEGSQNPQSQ
Method in brief: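 Screening used GripTite ER-beta-UAS-bla cells held in 2% charcoal-stripped FBS medium. After overnight (16 hr) compound incubation at 37C, beta-lactamase activity was detected with a FRET substrate by fluorescence.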

[12] = target: Estrogen receptor beta (Homo sapiens) (UniProt Q92731); assay: qHTS assay to identify small molecule antagonists of the estrogen receptor beta (ER-beta) signaling pathway (AID 1259378; active means well fitted inhibition curve with a large enough effect in the signal ratio in the repeat runs, not every such curve was filed as active; the % refers to the signal ratio)
Method in brief: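 ER-beta-UAS-bla HEK293T (GripTite) cells in 2% charcoal-stripped FBS medium were preincubated 6 hr at 37C, dosed with compound, then stimulated with 1 nM E2 (final) for 16 hr; beta-lactamase reporter read by B/G FRET fluorescence after 2 hr substrate loading.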

[13] = qHTS assay to identify small molecule agonists of the androgen receptor (AR) signaling pathway in the presence of an antagonist - cell viability counter screen (AID 1259379); further: series mostly up to about 92 µM; nearly all actives have a fitted effect of over 25% in size
Method in brief: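 MDA-kb2 human breast carcinoma cells (stable MMTV-luciferase, AR/GR responsive) were seeded 3,000 cells/well, pre-incubated 5 hr at 37C without CO2, then given 3.0uM nilutamide and compounds at 15 concentrations for 16 hr. Viability was read by CellTiter-Fluor fluorescence.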

[14] = qHTS assay to identify small molecule agonists of the estrogen receptor beta (ER-beta) signaling pathway - cell viability counter screen (AID 1259380); further: nearly all actives have a fitted effect of over 30% in size
Method in brief: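 ER-beta-UAS-bla HEK293T cells in medium with 2% charcoal-stripped FBS were preincubated 6 hr at 37C, dosed with compound in DMSO for 16 hr, then after the bla read, CellTiter-Glo was added for 30 min at room temperature; luminescence recorded.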

[15] = qHTS assay to identify small molecule antagonists of the estrogen receptor beta (ER-beta) signaling pathway - cell viability counter screen (AID 1259382); further: series mostly up to about 92 µM; nearly all actives have a fitted effect of over 55% in size
Method in brief: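 ER-beta-UAS-bla HEK293T cells (2,000/well, 2% charcoal-stripped FBS) were pre-incubated 6 hr at 37C, then given compound plus 1nM final 17-beta-estradiol for 16 hr. Viability was read in the same wells by CellTiter-Glo luminescence after 30 min at room temperature.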

[16] = target: Estrogen receptor (Homo sapiens) (UniProt P03372); assay: qHTS assay to identify small molecule agonists of the estrogen receptor alpha (ER-alpha) signaling pathway in the presence of an antagonist (AID 1259383; calls by dose curve; further: top concentration of the series differs between compounds; nearly all actives have a fitted effect of over 15% in size)
Method in brief: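 VM7Luc4E2 cells (endogenous full-length ER-alpha, 4×ERE-luciferase) were precultured 5 days in phenol red-free medium with 10% charcoal-stripped FBS, given 10.0nM ICI-182,780 (final), then treated with compounds at 15 concentrations for 22hr at 37C; luminescence read with ONE-Glo.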

[17] = qHTS assay to identify small molecule agonists or antagonists of the thyroid stimulating hormone receptor (TSHR) signaling pathway - wild type cell line counter screen (AID 1259384; calls by dose curve)
Method in brief: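 Wild-type HEK293 cells were plated 18 h at 37 C/5% CO2, pin-dosed with compound plus Ro20-1724 medium, held 30 min at room temperature, then given cAMP-d2 and anti-cAMP-cryptate; fluorescence was read after 1 h. Fifteen concentrations, triplicate.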

[18] = target: Thyrotropin receptor (Homo sapiens) (UniProt P16473); assay: qHTS assay to identify small molecule antagonists of the thyroid stimulating hormone receptor (TSHR) signaling pathway (AID 1259385; calls by dose curve; further: nearly all actives have a fitted effect of over 20% in size)
Thyrotropin receptor (Homo sapiens), sequence (P16473 whole entry, looked up): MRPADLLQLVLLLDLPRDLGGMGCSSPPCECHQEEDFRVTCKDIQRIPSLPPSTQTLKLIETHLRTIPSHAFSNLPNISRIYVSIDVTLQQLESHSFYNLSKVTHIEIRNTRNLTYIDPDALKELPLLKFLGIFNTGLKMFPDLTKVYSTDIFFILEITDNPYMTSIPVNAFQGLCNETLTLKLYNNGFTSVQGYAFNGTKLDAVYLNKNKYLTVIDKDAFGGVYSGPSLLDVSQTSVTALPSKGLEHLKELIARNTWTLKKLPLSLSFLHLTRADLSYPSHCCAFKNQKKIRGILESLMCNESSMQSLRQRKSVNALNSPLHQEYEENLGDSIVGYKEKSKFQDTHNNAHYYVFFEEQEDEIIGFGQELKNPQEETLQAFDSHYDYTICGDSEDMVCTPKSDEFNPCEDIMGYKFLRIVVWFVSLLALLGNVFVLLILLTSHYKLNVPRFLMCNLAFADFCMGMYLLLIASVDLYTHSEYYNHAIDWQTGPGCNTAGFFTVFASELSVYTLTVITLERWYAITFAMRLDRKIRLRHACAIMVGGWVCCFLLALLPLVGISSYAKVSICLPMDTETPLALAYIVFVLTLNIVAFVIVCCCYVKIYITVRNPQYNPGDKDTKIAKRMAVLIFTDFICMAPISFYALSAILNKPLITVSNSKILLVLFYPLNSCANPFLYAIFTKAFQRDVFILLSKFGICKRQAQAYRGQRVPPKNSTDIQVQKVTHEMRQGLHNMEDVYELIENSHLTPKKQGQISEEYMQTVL
Method in brief: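 TSHR-HEK293 cells were plated and held 18 h at 37C/5% CO2, then given compound plus Ro20-1724 and stimulated with TSH at 1.5 ng/mL final. After 30 min at room temperature, cAMP was detected with cAMP-d2/anti-cAMP-cryptate (1 h) by fluorescence.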

[19] = qHTS assay to identify small molecule agonists of the estrogen receptor alpha (ER-alpha) signaling pathway in the presence of an antagonist - cell viability counter screen (AID 1259386); further: series mostly up to about 92 µM; nearly all actives have a fitted effect of over 30% in size
Method in brief: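 VM7Luc4E2 cells (endogenous full-length ER-alpha, 4×ERE-luciferase) were held 5 days in phenol red-free medium with 10% charcoal-stripped FBS, plated, then given 10.0nM ICI-182,780 and compounds at 15 concentrations for 22hr at 37C; viability read by CellTiter-Fluor fluorescence.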

[20] = target: Androgen receptor (Homo sapiens) (UniProt P10275); assay: qHTS assay to identify small molecule antagonists of the androgen receptor (AR) signaling pathway using the MDA cell line in the presence of 0.5 nM R1881 (AID 1259243); further: nearly all actives have a fitted effect of over 50% in size
Androgen receptor (Homo sapiens), sequence (P10275 whole entry, looked up): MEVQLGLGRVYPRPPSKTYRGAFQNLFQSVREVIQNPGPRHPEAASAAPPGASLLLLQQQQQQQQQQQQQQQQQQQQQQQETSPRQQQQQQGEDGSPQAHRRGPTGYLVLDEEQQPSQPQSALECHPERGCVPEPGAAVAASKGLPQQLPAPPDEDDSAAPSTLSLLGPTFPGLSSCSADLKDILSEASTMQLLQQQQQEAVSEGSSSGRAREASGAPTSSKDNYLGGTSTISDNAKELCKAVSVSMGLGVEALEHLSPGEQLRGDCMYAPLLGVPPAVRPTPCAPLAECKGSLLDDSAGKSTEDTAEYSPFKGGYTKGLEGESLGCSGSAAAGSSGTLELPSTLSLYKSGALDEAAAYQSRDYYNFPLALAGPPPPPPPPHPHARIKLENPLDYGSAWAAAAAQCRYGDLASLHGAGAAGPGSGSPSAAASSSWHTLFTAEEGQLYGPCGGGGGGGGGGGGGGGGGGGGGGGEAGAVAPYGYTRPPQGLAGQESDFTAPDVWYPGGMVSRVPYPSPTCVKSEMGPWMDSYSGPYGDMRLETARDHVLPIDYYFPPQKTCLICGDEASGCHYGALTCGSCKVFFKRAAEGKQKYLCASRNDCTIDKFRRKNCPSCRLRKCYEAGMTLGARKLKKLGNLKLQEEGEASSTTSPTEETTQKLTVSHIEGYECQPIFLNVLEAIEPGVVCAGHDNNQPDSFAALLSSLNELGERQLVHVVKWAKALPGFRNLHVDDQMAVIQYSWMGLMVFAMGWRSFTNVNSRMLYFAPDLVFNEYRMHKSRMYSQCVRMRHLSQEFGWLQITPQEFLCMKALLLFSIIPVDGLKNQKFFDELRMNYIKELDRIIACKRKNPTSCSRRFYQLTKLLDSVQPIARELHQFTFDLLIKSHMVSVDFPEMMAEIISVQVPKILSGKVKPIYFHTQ
Method in brief: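 MDA-kb2 human breast carcinoma cells carrying an MMTV-luciferase reporter (AR- and GR-responsive) were plated, rested 5 hr at 37C, dosed with compounds, then stimulated with 0.5 nM R1881 (final) for 16 hr; luminescence was read after ONE-Glo.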

Measured: Potency

CCO/C([O-])=N/c1c[n+](N2CCOCC2)no1
inactive: [1] | [2] | [3] | [4] | [5] | [6] | [7] | [8] | [9] | [10] | [11] | [12] | [13] | [14] | [15] | [16] | [17] | [18] | [19]

CN1CCN(c2cc3c(cc2F)c(=O)c(C(=O)O)cn3-c2ccc(F)cc2)CC1
inactive: [1] | [2] | [20] | [4] | [5] | [6] | [7] | [8] | [9] | [11] | [13] | [14] | [15] | [19]

NC(=O)Nc1ccccc1
inactive: [1] | [2] | [3] | [5] | [6] | [7] | [8] | [9] | [10] | [11] | [12] | [13] | [14] | [15] | [16] | [18] | [19]

N#Cc1ccc(C2CCCc3cncn32)cc1 (configuration not stated)
inactive: [1] | [2] | [3] | [5] | [6] | [7] | [8] | [9] | [10] | [13] | [14] | [15] | [17] | [19]

COCCCOCCCOC
inactive: [1] | [2] | [3] | [5] | [6] | [7] | [8] | [9] | [10] | [11] | [12] | [13] | [14] | [15] | [16] | [17] | [18] | [19]

CCCCCSCCCCC
inactive: [1] | [2] | [3] | [5] | [6] | [7] | [8] | [9] | [10] | [13] | [14] | [15] | [18] | [19]

CCOC(=O)c1ccc(C)cc1
inactive: [1] | [2] | [3] | [5] | [6] | [7] | [8] | [9] | [10] | [11] | [12] | [13] | [14] | [15] | [19]

CCO[Si](CCC1CCC2OC2C1)(OCC)OCC (configuration not stated)
inactive: [1] | [2] | [3] | [5] | [6] | [7] | [8] | [9] | [11] | [12] | [13] | [14] | [15] | [16] | [17] | [18] | [19]

N=C(N)c1ccc2cc(OC(=O)c3ccc(N=C(N)N)cc3)ccc2c1
inactive: [1] | [2] | [3] | [4] | [6] | [7] | [8] | [9] | [10] | [13] | [14] | [15] | [16] | [19]
